Results filed as inconclusive are left out. Values without a mark were called inactive. The call rests on the fitted dose curve; in most records, active means well fitted inhibition curve with a large enough effect; inconclusive means small, poorly fitted or top-dose-only effect; inactive means flat fitted curve, though single readings scatter.
These compounds were tested against Calcium and integrin-binding protein 1 (Homo sapiens) (UniProt Q99828) (assay: Primary qHTS for Identification of Calcium Integrin Binding Protein 1 (CIB1) Competitor (AID 1508620; further: top concentration of the series differs between compounds)). Conditions: CIB1-GST / FITC-alphaIIb peptide fluorescence polarization; series mostly up to 114 µM; activity change, negative = inhibition: at the top concentration.
Chain of Calcium and integrin-binding protein 1 (Homo sapiens) (Q99828 whole entry, looked up): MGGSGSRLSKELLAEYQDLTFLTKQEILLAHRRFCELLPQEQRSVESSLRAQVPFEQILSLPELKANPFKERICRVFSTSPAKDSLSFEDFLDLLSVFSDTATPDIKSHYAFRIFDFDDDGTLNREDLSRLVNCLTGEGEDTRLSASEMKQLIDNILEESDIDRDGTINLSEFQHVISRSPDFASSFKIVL
Method in brief: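 Fluorescence polarization competition: GST-tagged CIB1 (1 uM final) preincubated with compound 15 min at room temperature, then FITC-labelled alphaIIb peptide (100 nM final) added. After 15 min at room temperature, polarization read at Ex 480/Em 540.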
On the % scale 0 is the no-effect control and ±100 the full control effect.

Question: Which “activity change, negative = inhibition” value does the source give for CC(CCC1(O)OC2CC3C4CCC5CC(O[C@@H]6O[C@H](CO)[C@@H](O)[C@H](O)[C@H]6O[C@@H]6O[C@@H](C)[C@H](O)[C@@H](O)[C@H]6O)C(O)CC5(C)C4CCC3(C)C2C1C)CO[C@@H]1O[C@H](CO)[C@@H](O)[C@H](O)[C@H]1O (stereo partly specified) here?
Answer: Its value is -0.336% [at 30.2 µM].

Question: Which “activity change, negative = inhibition” value does the source give for CCC[C@@H]1O[C@@H]2C[C@H]3[C@@H]4CCC5=CC(=O)C=C[C@]5(C)[C@H]4[C@@H](O)C[C@]3(C)[C@]2(C(=O)CO)O1 here?
Answer: Its value is -2.11%.

Question: With C[C@@H]1O[C@@H](O[C@H]2[C@H](OC(=O)[C@]34CCC(C)(C)C[C@H]3C3=CCC5[C@@]6(C)C[C@H](O)[C@H](O[C@@H]7O[C@H](CO)[C@@H](O)[C@H](O)[C@H]7O)[C@@](C)(CO)C6[C@H](O)C[C@@]5(C)[C@]3(C)C[C@H]4O)OC[C@H](O)[C@@H]2O)[C@H](O)[C@H](O)[C@H]1O[C@@H]1OC[C@@H](O)[C@H](O[C@H]2OC[C@](O)(CO)[C@H]2O)[C@H]1O (stereo partly specified) as the compound, how does the activity change, negative = inhibition read?
Answer: Its activity change, negative = inhibition is 3.47% [at 12.4 µM].

Question: Which “activity change, negative = inhibition” value does the source give for COC(=O)C1=CO[C@@H](O)C2C(CO)=CCC12 (stereo partly specified) here?
Answer: Its value is 4.27%.

Question: How did the “activity change, negative = inhibition” value turn out when COc1cc2c(c(OC)c1CC=C(C)C)C[C@H](c1ccc(O)cc1O)CO2 was run?
Answer: The value was -12% [at 57.7 µM].

Question: How did the “activity change, negative = inhibition” value turn out when CC1(C)CCCC2(C)C(CO)C(CO)=CCC12 (stereo unspecified) was run?
Answer: The value was -1.19%.

Question: How did the activity change, negative = inhibition turn out when CC(=O)O[C@@H]1[C@H](O[C@@H]2O[C@@H](CO)[C@H](O)[C@H]2O)[C@@H](O[C@@H]2O[C@@H](C)[C@H](O[C@@H]3OC[C@@H](O)[C@H](O)[C@H]3O)[C@@H](O)[C@H]2O)[C@H](OC(=O)[C@]23CCC(C)(C)C[C@H]2C2=CCC4[C@@]5(C)CC[C@H](O[C@@H]6O[C@H](C(=O)O)[C@@H](O)[C@H](O)[C@H]6O[C@@H]6O[C@H](CO)[C@H](O)[C@H](O)[C@H]6O)[C@@](C)(C=O)C5CC[C@@]4(C)[C@]2(C)CC3)O[C@@H]1C (stereo partly specified) was run?
Answer: Its activity change, negative = inhibition is -9.52% [at 12.4 µM].

Question: C=CC(C)(O)CC/C=C(\C)C(=O)OC1C(O)C(CO)OC(OC(=O)C23CCC(C)(C)CC2C2=CCC4C5(C)CCC(OC6OC(COC7OCC(OC(C)=O)C(O)C7OC7OC(COC(C)=O)C(O)C(O)C7O)C(O)C(O)C6O)C(C)(C)C5CCC4(C)C2(C)C(O)C3O)C1OC1OCC(OC2OCC(O)C(OC3OCC(O)C(O)C3O)C2O)C(O)C1O (stereo unspecified) was tested. Which activity change, negative = inhibition did it give?
Answer: Its activity change, negative = inhibition is 3.39% [at 12.4 µM].

Question: With CC1=CCC2C(C)(C)CCC[C@]2(C)[C@@]12CC[C@](C)(CC(=O)O)O2 (stereo partly specified) as the compound, how does the “activity change, negative = inhibition” value read?
Answer: The value was 0.256% [at 57.7 µM].

Question: For COC(=O)[C@H](O)[C@H]1C(C)(C)[C@H](OC(=O)C(C)C)[C@@]2(O)C(=O)[C@]1(C)C1CC[C@]3(C)C(CC(=O)O[C@H]3c3ccoc3)[C@]13O[C@@H]32 (stereo partly specified), which “activity change, negative = inhibition” value is on record?
Answer: The value was 4.66% [at 30.2 µM].

Question: For OCC1OC(Oc2cc(O)cc(/C=C/c3ccc(O)cc3)c2)C(O)C(O)C1O (stereo unspecified), which “activity change, negative = inhibition” value is on record?
Answer: The value was 2.33% [at 57.7 µM].

Question: Which “activity change, negative = inhibition” value does the source give for CC(=O)O[C@@H]1CC(C)=C2[C@H]1[C@H](C)CC[C@H]2/C=C(\C)C(=O)O here?
Answer: The value was 1.84%.

Question: Which “activity change, negative = inhibition” value does the source give for O=C1C=CC(O)(/C=C/C(=O)OC[C@H]2O[C@@H](Oc3ccc(O)cc3)[C@H](O)[C@@H](O)[C@@H]2O)C=C1 here?
Answer: The value was -6.8% [at 57.7 µM].

Question: With CC(=O)OC1C(O)CC2(C)C(CCC(C)C23Cc2c(O)cc(CO)c(C=O)c2O3)C1(C)C (stereo unspecified) as the compound, how does the “activity change, negative = inhibition” value read?
Answer: The value was -17.5% [at 57.7 µM].

Question: Which “activity change, negative = inhibition” value does the source give for CC1(C)CCCC2(C)C1CC(=O)C13CC(CCC12)C(O)(CO)C3 (stereo unspecified) here?
Answer: The value was 1.17% [at 57.7 µM].

Question: Which “activity change, negative = inhibition” value does the source give for COc1ccc2c(OC)c3ccoc3nc2c1OC here?
Answer: The value was 0.975%.

Question: For C=C1CCC2C(C)(C)CCC[C@]2(C)[C@H]1C/C=C(\CO)C(=O)C(=O)O (stereo partly specified), which “activity change, negative = inhibition” value is on record?
Answer: The value was -0.419% [at 57.7 µM].

Question: C[C@@H]1O[C@@H](O[C@H]2[C@H](OC(=O)[C@]34CCC(C)(C)C[C@H]3C3=CCC5[C@@]6(C)C[C@H](O)[C@H](O[C@@H]7O[C@H](CO)[C@@H](O[C@H]8OC[C@](O)(CO)[C@H]8O)[C@H](O)[C@H]7O)[C@@](C)(CO)C6[C@H](O)C[C@@]5(C)[C@]3(C)C[C@H]4O)OC[C@H](O)[C@@H]2O)[C@H](O)[C@H](O)[C@H]1O[C@@H]1OC[C@@H](O)[C@H](O[C@@H]2OC[C@](O)(CO)[C@H]2O)[C@H]1O (stereo partly specified) was tested. Which activity change, negative = inhibition did it give?
Answer: Its activity change, negative = inhibition is -2.92% [at 12.4 µM].

Question: O=S(=O)(Nc1ccccn1)c1ccc(N=Cc2c(O)[nH]c3ccc4ncsc4c23)cc1 was tested. Which “activity change, negative = inhibition” value did it give?
Answer: The value was -7.41% [at 30.2 µM].

Question: How did the “activity change, negative = inhibition” value turn out when COc1ccc(CCC(=O)c2c(O)cc(O)cc2O[C@@H]2O[C@H](CO)[C@@H](O)[C@H](O)[C@H]2O)cc1 was run?
Answer: Its value is 3.74% [at 57.7 µM].

Question: How did the “activity change, negative = inhibition” value turn out when CNC(C)C(=O)NC(C(=O)N1CCCC1c1nc(C(=O)c2ccc(F)cc2)cs1)C1CCCCC1 (stereo unspecified) was run?
Answer: Its value is 4.31%.

Reference: PubChem BioAssay (NCATS)
